# Results from PubChem BioAssay (EPA / NIEHS).
# Calls of active or inactive are those of the source. How the source made its calls: active means hit-call score of the fitted dose curve at least 0.9, where 1 is the maximum; inactive means score below 0.9.
# Experiment: ATG_DR4_LXR_CIS: Attagene CIS-FACTORIAL HepG2 Assay for human Liver X Receptor (LXR), DR4 submotif (AID 2282929)
# Conditions: HepG2 Attagene DR4 cis-reporter, mRNA transcription; actives raise or lower the signal
# Description: ATG_CIS is a cell-based, multiplexed-readout assay that uses HepG2, a human liver cell line, with measurements taken at 24 hours after chemical dosing in a 24-well plate.ATG_DR4_LXR_CIS is one of 52 assay component(s) measured or calculated from the ATG_CIS assay. It is designed to make measurements of mRNA induction, a form of inducible reporter, as detected with fluorescence intensity signals by Reverse transcription polymerase chain reaction (RT-PCR) and Capillary electrophoresis technology.Data from the assay component ATG_DR4_LXR_CIS was analyzed into 1 assay endpoint. This assay endpoint, ATG_DR4_LXR_CIS, was analyzed with bidirectional fitting relative to DMSO as the negative control and baseline of activity. Using a type of inducible reporter, measures of mRNA for gain or loss-of-signal activity can be used to understand the reporter gene at the transcription factor-level as they relate to the gene NR1H2 and NR1H3. Furthermore, this assay endpoint can be referred to as a primary readout, because this assay has produced multiple assay endpoints where this one serves a reporter gene function. To generalize the intended target to other relatable targets, this assay endpoint is annotated to the nuclear receptor intended target family, where the subfamily is non-steroidal.
# Human liver HepG2 cells are transiently transfected with multiple reporter transcription units (MRTUs) in 6-well plates using FuGene 6 reagent (Roche; 3 ml FuGene/1 mg DNA). The MRTU constructs are regulated by a cis-regulating element (promoter). […] A major difference between the CIS and TRANS system is that in CIS activities of endogenous TFs are measured, whereas the TRANS assay evaluates changes in activities of exogenous, chimeric NR-Gal4 proteins. […] At the end of 24 hour incubation, total RNA was isolated using TriZol reagent (Invitrogen). The isolated RNA is then reverse-transcribed using oligo(dT) primer and Mo-MLV reverse transcriptase (Invitrogen) with DNAse I (Ambion) treatment for 30 min. The one-tenth of the produced cDNA was amplified by PCR using Taq DNA polymerase (Invitrogen) and two reporter sequence-specific primers. The PCR products were fluorescently labeled by primer extension with 6-arboxyfluorescein (6-FAM) 5'-labeled reporter sequence-specific primer (2 min at 95 C, 20 s at 68 C and 10 min at 72 C) and these products were digested with 5U of HpaI (New England Biolabs) for 2h at 37 C. The fragments were purified using Qiaquick PCR columns (Qiagen), analyzed on an ABI 3130xL genetic analyzer (Applied Biosystems) with peak positions identified by using a set of X-rhodamine (ROX)-labeled MapMarker1000 molecular weight standards (BioVentures). The raw capillary electrophoresis data was processed using Attagraph software (Attagene).
Compound,outcome,AC50
CC(C)(C)NC(=O)[C@H]1CC[C@H]2[C@@H]3CC[C@H]4NC(=O)C=C[C@]4(C)[C@H]3CC[C@]12C,inactive,
CC=C(C)C(C)=O,inactive,
COc1nccnc1CC(C)C,inactive,
CCCSSCCC,inactive,
CC(C)c1ccc2ncccc2c1,inactive,
CCOC(=O)c1ccccc1C,inactive,
N#Cc1ccc(C(c2ccc(C#N)cc2)n2cncn2)cc1,inactive,
Oc1ccc(-c2ccccc2)c(Cl)c1,inactive,
C=CC(=O)NC(C)(C)C,inactive,
CCCCCCO,inactive,
CC1=CCC(C(C)C)C=C1 (stereo not given),inactive,
CCC1(C)C(=O)N(Cl)C(=O)N1Cl (stereo not given),inactive,
C=C[Si](OCCOC)(OCCOC)OCCOC,inactive,
OCCCc1ccccc1,inactive,
COC(C=C(C)CCC=C(C)C)OC,inactive,
CCCCOC(=O)CCC(C)=O,inactive,
C=CC(C)(O)CC/C=C(\C)CC (stereo not given),inactive,
C=Cc1ccc(OC(C)=O)cc1,inactive,
Nc1ccc(C(=O)O)cc1,inactive,
C=CC(=O)OCCCCCCOC(=O)C=C,,49.7 µM (active)

Compound,outcome,AC50
CC(C)c1cc(C(C)C)cc(C(C)C)c1,,25.9 µM (active)
CC(C)=CCCC(C)=CC#N,inactive,
C=CC(=O)O[C@H]1C[C@@H]2CC[C@@]1(C)C2(C)C,inactive,
Cc1ccc(C)c(OCCCC(C)(C)C(=O)O)c1,inactive,
CCCC/C=C/C=C\C=O,,135 µM (active)
CC(=O)CCC1=C(C)CCCC1(C)C,inactive,
C=CCNCC=C,inactive,
CC(=O)CCC=C(C)C,inactive,
Cc1ccc2c(c1)CCCN2,inactive,
CCCCC/C=C\C/C=C\CCCCCCCC(=O)O,,76.9 µM (active)
CCCCCCCCC(CO)CCCCCC (stereo not given),,53 µM (active)
C=C[C@@]1(C)CC(=O)[C@]2(O)[C@@]3(C)[C@@H](O)CCC(C)(C)[C@@H]3[C@H](O)[C@H](OC(C)=O)[C@@]2(C)O1,,0.51 µM (active)
CC(C)c1ccc(O)c(C(C)C)c1,inactive,
CC1(C)CCC[C@]2(C)[C@H]3CC(=O)O[C@]3(C)CC[C@@H]12,inactive,
O=C1CCCCC1C1CCCCC1 (stereo not given),inactive,
Clc1cccnc1,inactive,
CC1C(C)(C)C2=C(C(=O)CCC2)C1(C)C (stereo not given),inactive,
O=S(=O)(O)c1ccc(Nc2nc(Nc3ccc(C=Cc4ccc(Nc5nc(Nc6ccc(S(=O)(=O)O)cc6)nc(N(CCO)CCO)n5)cc4S(=O)(=O)O)c(S(=O)(=O)O)c3)nc(N(CCO)CCO)n2)cc1,inactive,
CC(C)OC(=O)c1ccccc1,inactive,
CCCCCCCCCCCCCC(=O)OC(C)C,inactive,
